Records with an inconclusive call do not appear. A number with no mark means an inactive call. Calls follow the shape of the dose curve; as a rule, active = well fitted inhibition curve with a large enough effect; inconclusive = small, poorly fitted or top-dose-only effect; inactive = flat fitted curve, though single readings scatter.

Luciferin 4-monooxygenase (Photinus pyralis), sequence (P08659 whole entry, looked up): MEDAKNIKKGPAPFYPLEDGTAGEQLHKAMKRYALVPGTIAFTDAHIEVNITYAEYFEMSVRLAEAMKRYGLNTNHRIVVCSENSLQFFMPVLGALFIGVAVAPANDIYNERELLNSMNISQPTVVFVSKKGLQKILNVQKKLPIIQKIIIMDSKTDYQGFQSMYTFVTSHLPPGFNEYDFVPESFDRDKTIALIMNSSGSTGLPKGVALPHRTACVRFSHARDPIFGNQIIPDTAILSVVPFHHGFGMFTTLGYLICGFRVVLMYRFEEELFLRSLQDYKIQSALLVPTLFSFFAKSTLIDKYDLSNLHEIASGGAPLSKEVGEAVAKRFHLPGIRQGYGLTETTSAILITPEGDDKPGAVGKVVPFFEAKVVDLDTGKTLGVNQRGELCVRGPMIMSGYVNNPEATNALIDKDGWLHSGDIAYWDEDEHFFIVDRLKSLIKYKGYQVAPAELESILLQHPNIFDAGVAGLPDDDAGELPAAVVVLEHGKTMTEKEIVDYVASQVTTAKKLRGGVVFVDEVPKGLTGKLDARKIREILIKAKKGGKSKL

The test concerns the target Luciferin 4-monooxygenase (Photinus pyralis) (UniProt P08659). Nature of the test: Biochemical firefly luciferase enzyme assay for NPC (AID 624030).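 Also: purified P. pyralis luciferase at 10 nM with luciferin and ATP substrate; 0% = DMSO and -100% = full luciferase inhibition by PTC124 control; nearly all actives have a fitted effect of over 70% in size.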 As to conditions: purified P. pyralis luciferase, luminescence, 5 min; series mostly up to 58.6 µM; activity change, negative = inhibition: at the top concentration. A digest of the protocol: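 Counter-screen for direct inhibition of the luciferase enzyme by approved-drug library compounds, run at 10 nM enzyme in 50 mM Tris acetate (final). Luminescence was read within 5 min of enzyme-buffer addition and normalized to PTC124 versus DMSO (0%).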
With `COc1cc(CC(C)N)c(OC)cc1C` (stereo not given), the “activity change, negative = inhibition” value was 0.238% [at 123 µM].

As to `CC(=O)[C@@]1(O)CC[C@@H]2[C@@H]3CCC4=CC(=O)CC[C@]4(C)[C@]3(F)[C@@H](O)C[C@@]21C`, the “activity change, negative = inhibition” value is -3.27%.

Consider `C#C[C@]1(OC(=O)CCCCCC)CC[C@H]2C3CCC4=CC(=O)CC[C@@H]4[C@H]3CC[C@@]21C` (stereo not given in full), for which the “activity change, negative = inhibition” value was -3.44%.

`O=C1[O][Sb-]23[O]C(=O)C([O]2)C2[O][Sb-]4([O]C(=O)C([O]4)C1[O]3)[O]C2=O`: the “activity change, negative = inhibition” value is -5.84%.

Take `CC(C)[C@@]1(NC(=O)[C@H]2C[C@H]3c4cccc5[nH]cc(c45)C[C@@H]3N(C)C2)O[C@]2(O)[C@H]3CCCN3C(=O)CN2C1=O` (tested in a mixture with another compound): the “activity change, negative = inhibition” value is -1.72%.

Turning to `CN1CC[C@]23c4c5ccc(O)c4OC2C(O)C=CC3[C@H]1C5` (stereo not given in full), the “activity change, negative = inhibition” value is -4.14% [at 123 µM].

As for `CC(C)=CCN1CC[C@@]2(C)c3cc(O)ccc3C[C@H]1[C@@H]2C`, the “activity change, negative = inhibition” value is 0.692% [at 123 µM].

Regarding `CCNC(C)Cc1ccc2c(c1)OCO2` (stereo not given), the “activity change, negative = inhibition” value is 2.81% [at 123 µM].

For the compound `C[C@]12CCC(=O)C=C1CC[C@H]1C2CC[C@@]2(C)[C@@H]1CC[C@]2(C)O` (stereo not given in full), the “activity change, negative = inhibition” value was -4.89%.

On to `Oc1ccc2c3c1OC1C(O)C=CC4[C@@H](C2)NCC[C@]314` (stereo not given in full), for which the “activity change, negative = inhibition” value is 0.631% [at 123 µM].

As to `CC(C)=CCN1CC[C@@]2(C)c3cc(O)ccc3C[C@@H]1C2C` (stereo not given in full), the “activity change, negative = inhibition” value was -2.43% [at 123 µM].

With `C[C@]12CCC3C(CCC4=CC(=O)CC[C@@H]43)C1CCC2O` (stereo not given in full), the “activity change, negative = inhibition” value is 0.957%.

As for `CC(N)C(=O)c1ccccc1` (stereo not given), the “activity change, negative = inhibition” value is -14.4% [at 123 µM].

Turning to `C[N+]1(CCF)[C@@H]2CC[C@@H]1CC(OC(=O)C(O)(c1ccccc1)c1ccccc1)C2` (stereo not given in full), the “activity change, negative = inhibition” value is 3%.

Regarding `CCc1cc(OC)c(CC(C)N)cc1OC` (stereo not given), the “activity change, negative = inhibition” value was -0.396% [at 123 µM].

Values taken from PubChem BioAssay (NCATS).
